Screening data as filed in PubChem BioAssay.
Only a selection was taken, and hits are over-represented in it overall.
Lamin A splicing – modulators of lamin A splicing. HeLa LMNA splicing GFP/RFP minigene ratio, 48 h. Potency, µM (highest dose often 46.1 µM), usual class: inhibitors. 0.01% of 200,000 active; active = well fitted inhibition curve with a large enough effect in the signal ratio, with a control signal flat, not every such curve was filed as active; inconclusive = small, poorly fitted or top-dose-only effect, or effect the other way, or a change in a side signal; the % refers to the signal ratio
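S3 HeLa stable clones carrying a lamin A-EGFP splicing minigene plus DsRed2 were seeded at 600 cells/well in Opti-MEM with 2% FBS, pin-dosed and incubated 48 h at 37°C. Acumen cytometry (488 nm) gave the GFP/RFP total-intensity ratio.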
IMPase inh – membrane-permeable compound that blocks inositol monophosphatase; CHO-M1 cells, IP1 accumulation, HTRF TR-FRET ratio; inhibition (IP1 accumulation), % at 46.1 µM; 120,000 tested, under 10 active; AID 901; active = well fitted curve in the direction sought with a large enough effect in the signal ratio, not every such curve was filed as active; inconclusive = small, poorly fitted or top-dose-only effect, or a change in a side signal; inactive = no such curve, though single readings can be large or run the other way; the % refers to the signal ratio;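 note: cells stimulated with carbachol in lithium chloride buffer; higher means more IMPase inhibition seen as more IP1 and lower FRET ratio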
Target sequence (P97697 whole entry, looked up): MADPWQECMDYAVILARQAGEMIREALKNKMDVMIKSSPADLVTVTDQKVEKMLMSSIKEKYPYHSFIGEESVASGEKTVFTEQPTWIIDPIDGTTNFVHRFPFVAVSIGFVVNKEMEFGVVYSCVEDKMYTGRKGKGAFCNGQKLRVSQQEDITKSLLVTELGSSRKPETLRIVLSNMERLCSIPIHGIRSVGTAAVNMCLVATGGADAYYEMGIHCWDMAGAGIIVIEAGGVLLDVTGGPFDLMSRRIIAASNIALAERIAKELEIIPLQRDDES
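In this qHTS, compounds (final up to 46 uM) act on CHO-M1 cells that are then activated through the M1 receptor with carbachol, in pH 7.4 buffer containing 50 mM LiCl, for 30 min. IP1 accumulation is quantified by the IP-One immunoassay.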
PNC inhibitor – blocks assembly of the perinucleolar compartment | PC3M PTB-GFP, PNC prevalence imaging, 16 h; hits give low values | activity change (PNC), negative = inhibition, % at 10 µM | 3.1% of 140,000 active;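 active = readout at or below -70, meaning at least 70% loss of cells showing the perinucleolar compartment, a nuclear body marking cancer cells; inconclusive = readout between -30 and a set limit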
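Compounds are pinned in duplicate onto adhered PC3M cells stably expressing GFP-tagged PTB and incubated 16 h at 37 C. Cells are then fixed, nuclei stained with Hoechst, and PNC-positive cells counted.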
Hits are given with their value; n = inactive; u = inconclusive; x = not tested or not shown; [ ] = remark or other dose.

SMILES | Lamin A splicing | IMPase inh | PNC inhibitor
S=C(S)O[C@@H]1C[C@@H]2C[C@H]1[C@@H]1CCC[C@H]21 | x | n | x
NS(=O)(=O)c1ccc(CCNC(=O)c2cccnc2)cc1 | n | n | -100
CCn1c(C)nc2cc(C(=O)N=Nc3c(O)[nH]c4c(C)cc(C)cc34)ccc21 | n | x | n
COc1cccc(C2C(C(=O)c3cccs3)=C(O)C(=O)N2CCCn2ccnc2)c1OC (stereo not given) | n | n | -96
Cc1cccc(OCCCC(=O)NC(C)C)c1 | n | n | -80
COc1ccc(NC(=O)C(c2ccc(OC)cc2)N(C)C(=O)c2cnccn2)cc1 (stereo not given) | n | n | n
O=C1c2ccccc2C(=O)C12OC(c1ccccc1)C1(C(=O)c3ccccc3C1=O)C2c1cccc([N+](=O)[O-])c1 (stereo not given) | n | n | -100
O=C(N/N=C/c1c(F)cccc1Cl)c1ccc(Cn2cc(Br)cn2)o1 | n | x | -114
CCCCCCNc1nc2c(c(=O)n(C)c(=O)n2C)n1Cc1cccc(C)c1 | n | x | x
c1ccc(-c2nnc(CN3CCN(c4ccccn4)CC3)o2)cc1 | x | n | x
Cc1nn(C)cc1S(=O)(=O)N1CCN(Cc2ccc(F)cc2Cl)CC1 | n | x | x
CC(=O)N/C(=C/c1ccc2c(c1)OCO2)C(=O)Nc1ccccc1 | n | x | n
COc1cc(/C=C/c2nnc3c4ccccc4ncn23)cc(OC)c1OC | n | n | n
Cc1ccc(Cn2c(SCCN3CCOCC3)nc3c2c(=O)n(C)c(=O)n3C)cc1 | n | n | -81
CCN1CCN(C(=S)Nc2cccc([N+](=O)[O-])c2)CC1 | u | n | u
O=C(NCc1cccnc1)c1cccc2c1C(=O)N(C1CCCCC1)C2 | n | n | -100
Nc1ncc(Br)cc1Br | n | x | u
COCCN(C(=S)Nc1cc(C)cc(C)c1)C(C)c1ccco1 (stereo not given) | n | x | x
CC(=O)N1CCN(S(=O)(=O)c2cccc(C(=O)Nc3nccs3)c2)CC1 | n | x | x
COc1cc(NC(=O)c2cccs2)c(OC)cc1NC(=O)c1ccco1 | n | x | -114
CCSC1=NC2(CCN(C(=O)NC3CCCCC3)CC2)N=C1c1ccc(Cl)cc1 | n | x | x
CCOC(=O)N1CCC(N2C(=O)c3ccccc3C2Nc2cccnc2)CC1 (stereo not given) | n | n | -86
c1ccc2c(c1)NC1(CCCC1)n1c-2nc2ccccc21 | n | n | n
S=c1[nH]nc(-c2ccco2)n1C1CCCCC1 | n | n | -85
COc1cc(NS(=O)(=O)c2ccc(NC(=O)c3ccco3)cc2)nc(OC)n1 | u | n | -82
SMILES | Lamin A splicing | IMPase inh | PNC inhibitor
COCCOC(=O)c1[nH]c2c(c1C)C(=O)CC(c1ccc(N(C)C)cc1)C2 (stereo not given) | n | n | u
CN1C(=O)Cc2cc(S(=O)(=O)NCc3ccc(Cl)cc3)ccc21 | n | x | x
CCN1C(=O)/C(=C/N2CC(C)CC(C)C2)SC1=S (stereo not given) | n | n | -89
COc1cccc(C(=O)Nc2ccccc2C(=O)OCc2cc(=O)n3nc(C)sc3n2)c1 | n | x | x
Cc1ccc(/C=C/c2nc3ccccc3c(=O)n2CCc2ccccc2)cc1 | u | n | -83
O=C(OCc1nnc(-c2ccc(Cl)cc2)o1)c1ccncc1 | n | n | n
COc1cc2cc(CN(Cc3cccs3)C(=S)Nc3cccc(C)c3)c(=O)[nH]c2cc1OC | n | x | -113
O=C(Cn1cc(C(=O)c2ccncc2)c(=O)c2cc(F)ccc21)Nc1ccc(Cl)cc1 | n | x | x
O=C(N/N=C/c1c(Cl)cccc1Cl)c1ccccc1F | n | x | -84.1
CCOC(=O)N1CCN(S(=O)(=O)c2ccc(C(=O)Nc3nc4ccc(F)cc4s3)cc2)CC1 | u | u | n
Cc1ccc(NC(=O)CN2C(=O)COc3ccc(S(=O)(=O)NC4CCCC4)cc32)cc1N(C)C | n | x | x
CCOc1ccc(Br)cc1S(=O)(=O)Nc1ccc(C(=O)Nc2ccccc2OC)cc1 | n | x | u
N/C(CN1CCCC1=O)=N\O | n | n | n
O=C(Nc1ccccc1)N(C1=NCCC1)c1ccc(OC(F)F)cc1 | u | n | n
CCCn1c2ccccc2c2cnn(CC(=O)NC(CCSC)C(=O)OC)c(=O)c21 (stereo not given) | n | x | x
COc1ccc(C(=O)N2CCc3cc(OC)c(OC)cc3C2)cc1OC | n | n | n
Cc1ccc(CNC(=O)CCc2c(C)nn(-c3ccc(N4CCCCC4)nn3)c2C)cc1 | n | x | x
O=C(CCC1N=C2c3ccccc3N=C(SCc3ccccc3Cl)N2C1=O)N1CCN(c2ccccc2)CC1 (stereo not given) | x | n | x
CN(C)C(=O)N1CCCC(C(=O)NCc2ccccc2)C1 (stereo not given) | n | n | -91
COc1ccc(NC(=O)CCCN2C(=O)CCn3nc(-c4cn(C)c5ccccc45)cc32)cc1 | n | x | x
Cc1ccc(N(Cc2cccs2)C(=O)C(C)Oc2ccc(Cl)c(C)c2)cc1 (stereo not given) | n | x | x
COc1ccc(NC(=O)CSc2ccc(F)cc2)cc1S(=O)(=O)N1CCCCC1 | u | x | n
COCCn1c(SCC#N)nnc1-c1ccc(OC)cc1 | n | n | -100
CNC(=O)[C@@]1(C)C=C[C@@H](Cc2ccccc2)N1C(=O)OC | n | x | -96
O=C1CCc2cc(S(=O)(=O)NCc3ccc(F)cc3)cc3c2N1CC3 | n | x | x
SMILES | Lamin A splicing | IMPase inh | PNC inhibitor
CC1CCN(S(=O)(=O)c2ccc3c(c2)CCC(=O)N3CC(=O)Nc2cccc(C#N)c2)CC1 | n | x | x
COc1ccc(S(=O)(=O)N2c3cc(Cl)ccc3Oc3nc4ccccc4nc32)cc1 | u | n | -100
Cc1cc(C)c(/C=N/n2c(C)cc(C)c(C#N)c2=O)c(C)c1 | n | x | n
FC(F)Oc1ccc(-c2csc(Cc3nnc4n3CCCCC4)n2)cc1 | u | n | -100
Cc1ccc(-c2cn3c(n2)sc2cc(C(=O)NCc4cccs4)ccc23)cc1 | n | x | x
CCOC(=O)C1CCCN(C(=O)c2ccc3c(c2)N(Cc2ccccc2)C(=O)c2ccccc2S3=O)C1 (stereo not given) | n | x | x
CSCCC1C(=O)OC2(C)CC(C)(C)NC(=S)N12 (stereo not given) | n | n | -100
O=c1c2ccccc2n2c(-c3ccc(C(F)(F)F)cc3)nnc2n1Cc1ccccc1 | n | n | n
O=C(Cn1cc(S(=O)(=O)Cc2ccccc2Cl)c2ccccc21)Nc1ccc(F)cc1F | n | x | x
CC(C)(C)C(=O)NCCc1csc2nc(-c3ccc(F)cc3)nn12 | n | x | x
CCc1cccc(N2C(=O)N(Cc3c(F)cccc3Cl)c3ccccc3S2(=O)=O)c1 | n | x | x
CC(C)C[C@H](NC(=O)OC(C)(C)C)C(=O)N1CCC(C(=O)N[C@@H](Cc2ccccc2)C(=O)O)CC1 | n | n | n
N#C/C(=C/c1ccc(N2CCCCCC2)o1)c1cccc(F)c1 | n | n | u
Cc1ccc(CN2C(=O)CCC2C(=O)NCC2CCCO2)cc1 (stereo not given) | n | n | u
O=S(=O)([N-]c1nc2ccccc2nc1-[n+]1ccccc1)c1ccc(F)cc1 | n | x | x
COc1cccc(NC(=O)CSC2=Nc3ccccc3C3=NC(CC(=O)NCc4ccc5c(c4)OCO5)C(=O)N23)c1 (stereo not given) | n | x | x
CC(C)(CO)C(O)C(=O)NCCC#N (stereo not given) | n | x | x
CCOC(=O)c1ccc(Cl)c(S(=O)(=O)N2CCCC2)c1 | n | x | x
CNC(=O)C1(C)C=CCN1C(=O)c1ccccc1 (stereo not given) | n | x | n
CCCCCCn1c(SCCC)nc2c1c(=O)[nH]c(=O)n2C | n | n | -86
